Among all 52,000 compounds or so, about 1,700 (3.3%) were called active. Only a selection was taken, and actives are over-represented in it overall. Unmarked numbers belong to inactive results. No stated cut-off is given here; in the data, active means survival mostly below about 52% (no sharp cut-off); inactive means mostly above about 56%.
The compounds below were run on Wild type (assay: growth inhibition of S. aureus wild type versus tarO mutant, primary screen, teichoic acid synthesis inhibitors, RN4220, OD600 (AID 463173)). Details: S. aureus RN4220 wild type/DeltatarO growth, OD600, 18 h, hits give low values, screened at 18.75 µg/mL (by protocol).

Structure (SMILES) | survival
COc1ccc(Cl)cc1NC(=O)c1cc2nc(-c3ccc4c(c3)OCO4)cc(C(F)(F)F)n2n1 | 65%
COc1ccc(CCC(=O)NCCc2csc(-c3ccc(C(F)(F)F)cc3)n2)cc1 | 80%
CCc1ccc(CNC(=O)c2ccc3c(c2)nc2n3CCC(C)C2)cc1 (stereo not given) | 127%
CC1=C(C(=O)Nc2cccc(C)c2C)C2(CCCCC2)OC1=O | 74%
Cc1ccc(OCc2nc3ccccc3n2CCOc2ccc(Cl)cc2)cc1 | 26% (active)
CCOC(=O)c1c(SCC(=O)Nc2nc3ccc(C)cc3s2)nc(=O)[nH]c1C | 81%
CC(C)(C)c1ccc(S(=O)(=O)Nc2ccc(O)c(Sc3nc4ccccc4s3)c2)cc1 | 3% (active)
OC1N(CN2CCN(c3ccccc3F)CC2)c2ccccc2C12OCCCO2 (stereo not given) | 104%
Cc1ccc(CN2CCCn3nc(C(=O)NCCc4ccccc4C)cc3C2=O)cc1 | 79%
Cc1cc(Nc2ccc(Br)c(C)c2)n2nc(-c3ccco3)nc2n1 | -6% (active)
CC(C)(C)CC(=O)NCC(c1ccc2c(c1)OCO2)N1CCOCC1 (stereo not given) | 73%
COC(=O)c1ccc(NC(=O)CCn2cccn2)cc1 | 88%
CCc1ccc(CNC(=O)CSc2c3c(nc4ccc(Cl)cc24)CCCC3)cc1 | 76%
Cc1ccc(-c2cc(C(=O)Nc3c(C(=O)c4ccc(C)c(F)c4)oc4ccccc34)no2)cc1 | 93%
O=C(CSc1nc2cc(C(=O)NC3CCCC3)ccc2c(=O)n1CC1CCCO1)c1ccc(F)cc1 (stereo not given) | 70%
Cc1cc2nsnc2c(S(=O)(=O)NCC(=O)O)c1C | 99%
COc1cccc(NC(=O)CSC2=Nc3ccccc3N=C(c3ccc(F)cc3)C2)c1 | 69%
O=C(CSc1nc(=O)n(Cc2ccco2)c2c1CCC2)NCc1ccccc1 | 72%
Cc1nc2ccn(Cc3cccs3)c(=O)c2cc1C(=O)NCc1ccc(Cl)cc1 | 22%
Cc1ccc(-c2noc(CN(C(=O)c3ccc(C(C)(C)C)cc3)C(C)C)n2)cc1 | -1% (active)
COc1ccc2c(CNCc3cccs3)c(C(=O)O)n(Cc3ccccc3)c2c1 | 84%
Cn1c(=O)c2c(-c3ccc(Cl)cc3)ccnc2n(C)c1=O | 68%
CCOc1ccccc1N(CC)C(=O)Nc1cn(C)c(=O)c2ccccc12 | 78%
COc1cccc(/C=N/NC(=O)COc2c(C)cccc2C)c1O | 113%

Structure (SMILES) | survival
N#CSc1ccc2nc(N)sc2c1 | 93%
O=C(Nc1ccccc1F)C(Cc1ccccc1)n1cccc1 (stereo not given) | 85%
CC1CCc2nc3ncn(Cc4ccccc4F)c(=O)c3cc2C1 (stereo not given) | 53%
Cc1cc(C)c(NC(=O)CSc2ccnc(=O)[nH]2)c(C)c1 | 74%
CN(CC(=O)NCc1ccc(Cl)cc1)S(=O)(=O)c1ccc2c(c1)c(=O)n(C)c(=O)n2C | 81%
CCCCN(C)CCNC(=O)c1cc(-c2ccc(Cl)s2)nc2ccccc12 | 82%
CCOC(=O)c1cnc2c(C)cc(C)cc2c1NCCc1ccc(OC)c(OC)c1 | 75%
CCOc1ccc(NC(=O)CN2CCSc3ccc(S(=O)(=O)N4CCCC4)cc32)cc1 | 67%
Cc1cccc(NC(=O)c2ccc3oc(=O)c(S(=O)(=O)c4ccc(F)cc4)cc3c2)c1C | 127%
O=C(Nc1ccc(NC(=O)c2cccs2)cc1)c1cccs1 | 113%
CC(=O)c1cc2c(cc1N/C(=N/S(=O)(=O)c1ccc(Cl)cc1)c1ccc(F)cc1)OCO2 | 80%
CSc1cccc(-n2nnc(-c3nsc(NC(=O)c4cccs4)n3)c2C)c1 | 80%
N#Cc1c(Nc2cccc(F)c2)sc(C(=O)c2ccc(Cl)cc2)c1N | 101%
Cc1nc2c(C(=O)NCCc3ccc(Cl)cc3)cnn2c(C)c1Cc1ccc(F)cc1 | 73%
Cc1ccc(N2CC(NC(=O)Cc3cccs3)CC2=O)cc1C (stereo not given) | 19%
COC(=O)c1ccc(Cn2nnc3sc4c(c3c2=O)CCC(C)C4)cc1 (stereo not given) | 75%
CCc1ccc(NC(=O)C2CCN(c3nn4cc(-c5ccc(OC)cc5)nc4s3)CC2)cc1 | 71%
CCn1c2ccccc2c2cc(CN3CCN(Cc4ccc(Cl)cc4)CC3)ccc21 | -2% (active)
CCc1ccc(-c2nc(CN3CCCC(C(=O)N4CCN(c5cc(Cl)ccc5C)CC4)C3)c(C)o2)cc1 (stereo not given) | 84%
CCOc1ccccc1NC(=O)Cc1coc2c(C)c(C)ccc12 | 114%
CN(C)c1ccc(/C=C/c2nc(-c3ccccc3O)n(-c3ccccc3)n2)cc1 | 46%
C=CCNC(=O)Nc1c[nH]c2ccccc2c1=O | 111%
Cc1cccc(NC(=O)CN2C(=O)C(c3ccc(F)cc3)=NC23CCCCCC3)c1C | 73%
COC(=O)c1ccc(OC)c(CN2CCCN(Cc3ccc(C)cc3)S2(=O)=O)c1 | -3% (active)

Structure (SMILES) | survival
CCOC(=O)C1CCCN(C(=O)c2ccc(OCC)cc2)C1 (stereo not given) | 117%
CCCCCc1ccc(-c2ccc(Br)cc2)nc1 | -3% (active)
c1coc(-c2nc3ccccn3c2Nc2ccc3c(c2)OCCO3)c1 | 70%
COC(=O)c1ccccc1NC(=O)CSc1nc(-c2ccccc2)cc(C(F)(F)F)n1 | 19% (active)
Cc1ccc(C)c(N2CCN(S(=O)(=O)c3ccc4[nH]c5c(c4c3)CCCC5)CC2)c1 | -4% (active)
Cc1cc(N(C)Cc2ccccc2)n2nc(-c3ccc(C(C)(C)C)cc3)nc2n1 | 77%
Cc1cc(C)c(NC(=O)C(=O)NCCc2csc(-c3ccc(F)cc3)n2)c(C)c1 | 76%
CCOC(=O)c1c(NC(=O)C(C)Oc2ccc(Cl)c(C)c2)sc2c1CCCC2 (stereo not given) | 50%
Cc1nc2nc(C)c(NS(=O)(=O)c3ccc(F)cc3)c(=O)n2[nH]1 | 81%
Cc1ccc(-c2nnc(SCC(=O)c3ccc(Cl)cc3)n2-c2ccccc2)cc1 | 94%
COc1ccc(CNC(=O)c2cc3sccc3n2Cc2ccc(C)cc2)cc1 | 91%
COc1ccc(NC(=O)c2c(NC(=O)C(F)(F)F)sc3c2CCCCC3)cc1 | -1% (active)
CCC(=O)Nc1nnc(SCCOC)s1 | 120%
CCn1cc2nc(SCc3c(F)cccc3Cl)n(CCc3ccccc3)c(=O)c2n1 | 64%
Cc1cc(C)nc(Nc2nc3ccccc3s2)n1 | 109%
CC(C)c1ccc(S(=O)(=O)Nc2ccc(O)c(Sc3nc4ccccc4s3)c2)cc1 | 0% (active)
Cc1cccc(N2CCN(C(=O)c3cccn4c(=O)c5cc(Cl)ccc5nc34)CC2C)c1 (stereo not given) | 65%
Oc1c(C(c2ccc(Cl)cc2)N2CCC3(CC2)OCCO3)sc2nc(-c3ccco3)nn12 (stereo not given) | 0% (active)
CCCCCNC(=O)c1ccc2c(c1)nc(C)n2-c1cccc(C)c1 | -2% (active)
O=C(NCc1ccccc1F)C(=O)NCC(c1ccco1)S(=O)(=O)c1ccccc1 (stereo not given) | -6% (active)
COc1ccc(OC)c(CNc2nc3ccc(C)cc3n3nnnc23)c1 | 85%
CCOc1ccccc1CNC(=O)c1cnn(-c2ccc(C)cc2)c1-n1cccc1 | 10% (active)
O=C1c2[nH]nc(-c3ccccc3O)c2C(c2ccc(Cl)cc2)N1Cc1ccco1 (stereo not given) | -1% (active)
CCOC(=O)c1cnc2ccc(OCC)cc2c1Nc1ccc(OCc2ccccc2Cl)cc1 | 5% (active)

Structure (SMILES) | survival
O=C(Nc1sc2c(c1C(=O)N1CCCCC1)CCCC2)c1ccccc1Cl | 75%
NS(=O)(=O)c1cccc(S(N)(=O)=O)c1 | 117%
Fc1ccc(-c2noc3ncnc(NCc4cccc(Cl)c4)c23)cc1 | 55%
COc1ccc(OCc2nc(-c3ccc(OC)c(OC)c3)no2)cc1 | 70%
Cc1ccc2oc(C(=O)Nc3nc(-c4ccc(F)cc4)ns3)c(C)c2c1 | 87%
COc1cc2nc(Nc3cccc(F)c3)nc(N)c2cc1OC | 89%
CCC(O)c1nc2ccccc2n1Cc1cc(C)ccc1C (stereo not given) | 99%
COc1cccc(CNC(=O)CC(c2ccc(F)cc2)N2Cc3ccccc3C2=O)c1 (stereo not given) | 82%
Cc1ccc(Nc2c(-c3ccsc3)nc3c(C)cccn23)cc1 | -3% (active)
O=C(CSc1ccccc1)N1CCc2c([nH]c3ccccc23)C1c1ccc(Cl)cc1 (stereo not given) | 64%
CCCOc1ccccc1C1C(C(=O)Nc2ccccc2)=C(C)Nc2nnnn21 (stereo not given) | 134%
COc1cccc(-c2nc(CS(=O)(=O)CC(=O)N3CCN(c4ccccc4)CC3)c(C)o2)c1 | 94%
COc1ccc(NC(=O)Cn2c(=O)oc3cc(S(=O)(=O)N4CCCC4)ccc32)cc1OC | 79%
CC1CCCN(C(=O)CSc2c3c(nc4cc(Cl)ccc24)CCCC3)C1 (stereo not given) | -1% (active)
O=C(NCc1ccccc1)N(Cc1cccnc1)Cc1cc2cc3c(cc2[nH]c1=O)OCCO3 | 102%
Cc1ccc(-c2cc(C(=O)O)n(Cc3ccccc3)n2)cc1 | 63%
CCN(C(=O)Cn1c(C(=O)OC)cc2sccc21)c1cccc(C)c1 | 73%
CCc1ccc(C(=O)c2cn(Cc3ccccc3)c3cc(OC)c(OC)cc3c2=O)cc1 | 97%
Cc1c(C(C)(C)C)sc(=N)n1C | 86%
COC(=O)c1ccccc1NC(=O)CSc1cc(-c2ccccc2)nc(C)n1 | 92%
Cc1ccc(-n2c(=O)c3c(C)c(C(=O)N(C)C)sc3n(Cc3ccccc3C)c2=O)cc1C | 73%
COc1cc(OC)c(NC(=O)Cn2cnc3nc4c(cc3c2=O)CCCC4)cc1Cl | -6% (active)
COc1ccc(OC)c(CNC(=O)C2CCN(S(=O)(=O)c3cn(C)cn3)CC2)c1 | 82%
